System: HIPK3
Settings: concentration: 1 μM, replicates: in singlicate; n = 1
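Also: KINOMEscan kinase panel screen.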

Row | Structure (SMILES) | %Inh
1 | COC(=O)c1cccc(NC(=O)NCCNc2ccnc(Nc3ccc(F)cc3)n2)c1 [GSK1379883] | 0%
2 | O=C(Nc1ccccc1)Nc1ccc(Oc2ccc3nccn3n2)cc1 | 0%
3 | Cl.Cl.c1ccc(-c2cc3ccncc3cc2OC2CCNCC2)cc1 [GSK1122999] | 20%
4 | Clc1cc(Nc2ncnc3cc[nH]c23)ccc1OCc1ccccn1 | 27%
5 | Cn1cc(-c2ccc3c(c2)CCN3C(=O)Cc2cccc(C(F)(F)F)c2)c2c(N)ncnc21 [GSK2606414] | 16%
6 | CNc1nccc(-c2c(-c3ccc(F)cc3)ncn2C2CCN(C)CC2)n1 [SB-222903] | 0%
7 | N#Cc1ccc(Oc2ccc(Nc3ncnc4cc[nH]c34)cc2Cl)cc1 | 10%
8 | Cl.c1ccc(Cn2ccc3cc(Nc4ncnc5ccccc45)ccc32)cc1 [GW275568] | 9%
9 | Nc1nc(-c2cccnc2)c(-c2ccnc3ccccc23)s1 [GW684083] | 0%
10 | O=C(Nc1n[nH]c2nc(-c3ccco3)c(Br)cc12)c1ccc(CN2CCCC2)cc1.O=C(O)[C@H](O)[C@@H](O)C(=O)O [SB-742352] | 0%
11 | Fc1cccc(COc2ccc(Nc3ncnc4sc(-c5ccc[nH]5)cc34)cc2Cl)c1 [GW707818] | 1%
12 | Clc1cccc(-c2nc(Nc3ccncc3)c3ccccc3n2)c1 [GW873004] | 2%
13 | CC(C)(C)OC(=O)NC1CCCN(c2cc(-c3ccc4c(N)n[nH]c4c3)nc(N)n2)C1 (stereo not drawn) [GSK2286096] | 12%
14 | COc1ccc(-c2oc3ncnc(N)c3c2-c2ccc(OC)cc2)cc1 [SB-589132] | 3%
15 | Nc1nc(-c2ccccn2)c(-c2ccnc3ccccc23)s1 [GW548057] | 15%
16 | CCCc1ccc(S(=O)(=O)NC2CCN(c3ccnc(Nc4ccc(OC)cc4)n3)C2)cc1 (stereo not drawn) [GSK1379737] | 8%
17 | COC(=O)c1c(-c2ccccc2)c2cc(Cl)ccc2c(=O)n1Cc1ccc(S(C)(=O)=O)cc1 | 0%
18 | Cl.Fc1ccccc1COc1ccc(Nc2ncnc3ccc(-c4nnc(C(F)(F)F)o4)cc23)cc1Cl [GW424170] | 0%

Row | Structure (SMILES) | %Inh
19 | Oc1ccc2ncnc(Nc3ccc(OCc4ccccc4)cc3)c2c1 [GI262866] | 6%
20 | CSc1nn2c(=O)cc(N3CCOCC3)nc2n1Cc1cccc(Cl)c1Cl [GSK2347225] | 17%
21 | CCc1nc(-c2cccc(N(C)S(=O)(=O)c3ccccc3)c2)c(-c2ccnc(Nc3ccc(N4CCN(C(C)=O)CC4)nc3)n2)s1 [GSK1645895] | 17%
22 | COc1cc2ncnc(Nc3ccc(OCc4ccccc4Br)c(Cl)c3)c2cc1OC.Cl [GI261590] | 0%
23 | Cc1ccc(C)c(NC(=O)NCCNc2ccnc(Nc3ccc(F)cc3)n2)c1 [GSK1379878] | 0%
24 | CN1CCC(n2cnc(-c3ccc(F)cc3)c2-c2ccnc(NC3CCNCC3)n2)CC1 [SB-229482] | 0%
25 | CN1c2ccc(-c3ccc(C(=O)NCCO)cc3)cc2-c2[nH]ncc2S1(=O)=O | 39%
26 | O=C(Nc1ccccc1F)NC1CCN(c2ccnc(Nc3ccc(F)cc3)n2)C1 (stereo not drawn) [GSK1379722] | 10%
27 | Cn1ccc2ncnc(Nc3ccc(Oc4cccc(Cl)c4)c(Cl)c3)c21 | 22%
28 | CCC(CC)(CC)n1cnc2c(N)ncnc21 [SKF-97620] | 19%
29 | Cl.Cn1ccc(-c2cccc(Nc3ccnc4cc(-c5nccs5)ccc34)c2)n1 [GW525701] | 0%
30 | Fc1ccc(Nc2nccc(-c3c(-c4ccc(Cl)cc4)nn4ncccc34)n2)cc1F [GW829058] | 36%
31 | COc1ccc(NC(=O)c2ccc(-c3cc(-c4nnc(C)o4)ccc3C)cc2)cc1 [GW595885] | 10%
32 | CS(=O)(=O)CCNCc1ccc(-c2ccc3ncnc(Nc4ccc(OCc5ccccc5)c(Cl)c4)c3c2)o1.Cl [GW574783] | 18%
33 | CCn1c(-c2ccncc2)nc2cnccc21 [SB-735216] | 24%
34 | c1ccc(-c2ccc3c(-c4ccnc(Nc5ccc6c(c5)OCCO6)n4)cnn3n2)cc1 [GW818941] | 0%
35 | Cc1cc(N2CCC(NS(=O)(=O)c3ccc(F)cc3)CC2)nc(Nc2cccc(C#N)c2)n1.O=C(O)C(F)(F)F [GSK1653537] | 0%
36 | COc1ccc(Nc2nccc(N3CCC(NC(=O)Nc4ccc5c(c4)OCO5)C3)n2)cc1 (stereo not drawn) [GSK1379745] | 23%

System: HIPK4
Settings: concentration: 1 μM, replicates: in singlicate; n = 1

Row | Structure (SMILES) | %Inh
37 | COC(=O)c1cccc(NC(=O)NCCNc2ccnc(Nc3ccc(F)cc3)n2)c1 [GSK1379883] | 0%
38 | O=C(Nc1ccccc1)Nc1ccc(Oc2ccc3nccn3n2)cc1 | 4%
39 | Cl.Cl.c1ccc(-c2cc3ccncc3cc2OC2CCNCC2)cc1 [GSK1122999] | 0%
40 | Clc1cc(Nc2ncnc3cc[nH]c23)ccc1OCc1ccccn1 | 0%
41 | Cn1cc(-c2ccc3c(c2)CCN3C(=O)Cc2cccc(C(F)(F)F)c2)c2c(N)ncnc21 [GSK2606414] | 0%
42 | CNc1nccc(-c2c(-c3ccc(F)cc3)ncn2C2CCN(C)CC2)n1 [SB-222903] | 0%
43 | N#Cc1ccc(Oc2ccc(Nc3ncnc4cc[nH]c34)cc2Cl)cc1 | 4%
44 | Cl.c1ccc(Cn2ccc3cc(Nc4ncnc5ccccc45)ccc32)cc1 [GW275568] | 0%
45 | Nc1nc(-c2cccnc2)c(-c2ccnc3ccccc23)s1 [GW684083] | 0%
46 | O=C(Nc1n[nH]c2nc(-c3ccco3)c(Br)cc12)c1ccc(CN2CCCC2)cc1.O=C(O)[C@H](O)[C@@H](O)C(=O)O [SB-742352] | 0%
47 | Fc1cccc(COc2ccc(Nc3ncnc4sc(-c5ccc[nH]5)cc34)cc2Cl)c1 [GW707818] | 0%
48 | Clc1cccc(-c2nc(Nc3ccncc3)c3ccccc3n2)c1 [GW873004] | 22%
49 | CC(C)(C)OC(=O)NC1CCCN(c2cc(-c3ccc4c(N)n[nH]c4c3)nc(N)n2)C1 (stereo not drawn) [GSK2286096] | 0%
50 | COc1ccc(-c2oc3ncnc(N)c3c2-c2ccc(OC)cc2)cc1 [SB-589132] | 0%
51 | Nc1nc(-c2ccccn2)c(-c2ccnc3ccccc23)s1 [GW548057] | 0%
52 | CCCc1ccc(S(=O)(=O)NC2CCN(c3ccnc(Nc4ccc(OC)cc4)n3)C2)cc1 (stereo not drawn) [GSK1379737] | 0%
53 | COC(=O)c1c(-c2ccccc2)c2cc(Cl)ccc2c(=O)n1Cc1ccc(S(C)(=O)=O)cc1 | 0%
54 | Cl.Fc1ccccc1COc1ccc(Nc2ncnc3ccc(-c4nnc(C(F)(F)F)o4)cc23)cc1Cl [GW424170] | 0%

Row | Structure (SMILES) | %Inh
55 | Oc1ccc2ncnc(Nc3ccc(OCc4ccccc4)cc3)c2c1 [GI262866] | 0%
56 | CSc1nn2c(=O)cc(N3CCOCC3)nc2n1Cc1cccc(Cl)c1Cl [GSK2347225] | 2%
57 | CCc1nc(-c2cccc(N(C)S(=O)(=O)c3ccccc3)c2)c(-c2ccnc(Nc3ccc(N4CCN(C(C)=O)CC4)nc3)n2)s1 [GSK1645895] | 0%
58 | COc1cc2ncnc(Nc3ccc(OCc4ccccc4Br)c(Cl)c3)c2cc1OC.Cl [GI261590] | 0%
59 | Cc1ccc(C)c(NC(=O)NCCNc2ccnc(Nc3ccc(F)cc3)n2)c1 [GSK1379878] | 0%
60 | CN1CCC(n2cnc(-c3ccc(F)cc3)c2-c2ccnc(NC3CCNCC3)n2)CC1 [SB-229482] | 0%
61 | CN1c2ccc(-c3ccc(C(=O)NCCO)cc3)cc2-c2[nH]ncc2S1(=O)=O | 16%
62 | O=C(Nc1ccccc1F)NC1CCN(c2ccnc(Nc3ccc(F)cc3)n2)C1 (stereo not drawn) [GSK1379722] | 0%
63 | Cn1ccc2ncnc(Nc3ccc(Oc4cccc(Cl)c4)c(Cl)c3)c21 | 3%
64 | CCC(CC)(CC)n1cnc2c(N)ncnc21 [SKF-97620] | 8%
65 | Cl.Cn1ccc(-c2cccc(Nc3ccnc4cc(-c5nccs5)ccc34)c2)n1 [GW525701] | 0%
66 | Fc1ccc(Nc2nccc(-c3c(-c4ccc(Cl)cc4)nn4ncccc34)n2)cc1F [GW829058] | 19%
67 | COc1ccc(NC(=O)c2ccc(-c3cc(-c4nnc(C)o4)ccc3C)cc2)cc1 [GW595885] | 0%
68 | CS(=O)(=O)CCNCc1ccc(-c2ccc3ncnc(Nc4ccc(OCc5ccccc5)c(Cl)c4)c3c2)o1.Cl [GW574783] | 18%
69 | CCn1c(-c2ccncc2)nc2cnccc21 [SB-735216] | 15%
70 | c1ccc(-c2ccc3c(-c4ccnc(Nc5ccc6c(c5)OCCO6)n4)cnn3n2)cc1 [GW818941] | 21%
71 | Cc1cc(N2CCC(NS(=O)(=O)c3ccc(F)cc3)CC2)nc(Nc2cccc(C#N)c2)n1.O=C(O)C(F)(F)F [GSK1653537] | 0%
72 | COc1ccc(Nc2nccc(N3CCC(NC(=O)Nc4ccc5c(c4)OCO5)C3)n2)cc1 (stereo not drawn) [GSK1379745] | 9%
